From PubChem
A selection: hits, their analogues and other compounds. The true share with any hit is near 7.1%.
SW480 rereplic = A quantitative high throughput screen for small molecules that induce DNA re-replication in SW480 colon adenocarcinoma cells | SW480 DNA re-replication, Hoechst DNA content imaging, 48 h | 340,000 tested, 1.8% active | Potency, µM (series often up to 46.1 µM), for the others: at the top dose re-replication activation, hits mostly activators; also: potency is read from the fitted curve at half-maximal effect; % of control where 0% means no effect; nearly all actives have a fitted effect of over 55% in size
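First, 250 cells per well were seeded. Next, compound or vehicle (23 nL) was pinned in, plates sat 48 hr at 37 C. Finally Hoechst was added for 40 min before fluorescence scanning.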
MCF10A rereplic = A quantitative high throughput screen for small molecules that induce DNA re-replication in MCF 10a normal breast cells | 350,000 tested, 2.9% active | Potency, µM (top dose mostly 46.1 µM), for inactives: at the top dose activity, positive = re-replication, hits mostly activators | AID 624296, 2012 | MCF 10A DNA re-replication, Hoechst nuclear intensity, 48 h; also: potency is read from the fitted curve at half-maximal effect; % of control where 0% means no effect; nearly all actives have a fitted effect of over 50% in size
S2 tox = Viability Counterscreen for Primary qHTS for Inhibitors of ATXN expression; S2 cells (HEK-293 line with an ATXN2-luciferase reporter) viability, CellTiter-Fluor protease fluorescence, 24 h; Potency, µM (doses to about 56.7 µM), usual class: cytotoxic; 400,000 tested, 0.49% active; AID 651635, 2014; also: potency is read from the fitted curve at half-maximal effect; nearly all actives have a fitted effect of over 40% in size
ATXN2 expr inh = Primary qHTS for Inhibitors of ATXN expression; 360,000 tested, 0.72% active; HEK-293 ATXN2-luciferase reporter, luminescence, 24 h; Potency, µM (series often up to 57 µM), without a hit: at the highest dose activity change, negative = inhibition, usual class: inhibitors; AID 1745845, 2022; also: potency is read from the fitted curve at half-maximal effect; % is scaled to controls: 0 for no effect and ±100 for the full control effect; nearly all actives have a fitted effect of over 55% in size
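qHTS (up to 57 uM final) was run with 24 h compound exposure of reporter cells at 37 °C. Each well was multiplexed: SteadyGlo luminescence measured ATXN2-luciferase expression after a fluorogenic Gly-Phe-AFC viability readout (25 uM final).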
IL1B secr inh = qHTS for Inhibitors of Inflammasome Signaling: IL-1-beta AlphaLISA Primary Screen; THP-1 LPS/ATP IL-1B secretion, AlphaLISA, 16 h; active compounds read low; activity change, % at 57.5 µM; 360,000 tested, 4.7% active; AID 743279, 2014; in the data active = activity change below about -50%; inconclusive = mostly about -30% to -49%; also: % is scaled to controls: 0 for no effect and ±100 for the full control effect
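Secreted IL-1B measured by AlphaLISA bead assay after 16 h compound exposure of THP-1 cells; compounds (final up to 57.5 uM) added 1 h before LPS (250 ng/mL) and ATP (1.25 mM) stimulation; lower signal means less secretion.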
PINK1 modulator = A Quantitative High throughput Screen to Identify Chemical Modulators of PINK1 Expression; PINK1 immunofluorescence, high-content cytometry, 24 h; Potency, µM (series often up to 76.6 µM), for the others: at the top dose activation (PINK1 increase), hits mostly activators; 410,000 tested, 0.2% active; AID 624263, 2012; active = well fitted activation curve with a large enough effect; inconclusive = small, poorly fitted or top-dose-only effect; cell line not stated here; also: potency is read from the fitted curve at half-maximal effect; % of control where 0% means no effect; nearly all actives have a fitted effect of over 65% in size
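Fluorescence from anti-PINK1 antibody, together with nuclear and cell stains, was scanned on a laser-scanning cytometer. Before staining, stable-line cells were incubated 24 hours with compounds at 5 concentrations; primary antibody 12 h at 10 degrees C.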
* hit, by the source's call; i = inactive; ? = inconclusive; . = not tested or not shown; [ ] = dose if it differs, or a comment. Unless noted, calls follow the shape of the dose curve; as a rule, active = well fitted curve in the direction sought with a large enough effect; inconclusive = small, poorly fitted or top-dose-only effect, or another doubt; inactive = no such curve, though single readings can be large; an effect the other way counts as inactive or inconclusive.

SMILES	SW480 rereplic	MCF10A rereplic	S2 tox	ATXN2 expr inh	IL1B secr inh	PINK1 modulator
CCC[C@@](C)(COC(N)=O)COC(=O)NC(C)C	.	.	i	.	.	.
Brc1ccc(-[n+]2c(-c3ccccc3)cc(-c3ccccc3)cc2-c2ccccc2)cc1	?	?	?	?	-83*	25µM*
Cn1cc(NC(=O)CCl)cn1	15%	0%	?	-22%	-102*	3%
C[C@H]1C(=O)O[C@@H]2CCN3CC=C(COC(=O)[C@@](C)(O)[C@@]1(C)O)[C@H]23	.	.	i	.	.	.
OC(c1cccc(Cl)c1)(c1cccc(Cl)c1)C1CN2CCC1CC2 (stereo not given)	7%	?	?	-2%[11.3 µM]	-73*	-1%
COc1ccc2cc1Oc1ccc(cc1)C[C@H]1c3cc(c(OC)cc3CCN1C)Oc1c(OC)c(OC)cc3c1[C@@H](C2)N(C)CC3	?	-13%	?	?	?	7%
C=CCc1cc(OC)c2c(c1OC)OCO2	.	.	.	.	.	0%
CCOC(=O)c1c(-n2c(C)cc(/C=C3\C(=O)NC(=O)N(C)C3=O)c2C)sc2c1CCCC2	?	?	i	-23%	-73*	-2%
CN1[C@@H]2CC(OC(=O)[C@H](CO)c3ccccc3)C[C@H]1[C@@H]1O[C@@H]12 (stereo not given in full)	5%	?	i	3%	5	-1%
CC(=O)O[C@@H]1/C=C/[C@](C)(O)C[C@@H](C)C/C=C/[C@H]2[C@H](O)C(C)=C(C)[C@H]3[C@H](Cc4ccccc4)NC(=O)[C@@]123	18µM*	?	i	2%	10	?
O=C1NCN(c2ccccc2)C12CCNCC2	-11%	4%	i	-9%	0	?
Cc1ccc(-c2cc(-c3ccc(C)cc3)[n+](-c3ccc(C(=O)O)cc3)c(-c3ccc(C)cc3)c2)cc1	1%	?	i	0%	-9	3%
CC(=O)N1CCN(c2ccc(OC[C@@H]3CO[C@@](Cn4ccnc4)(c4ccc(Cl)cc4Cl)O3)cc2)CC1	-5%	24%	.	.	.	.
CCOP(=O)(OCC)C(O)c1ccc(N(C)C)cc1 (stereo not given)	-28%	-9%	?	17%	-11	0%
COC(=O)[C@@H](c1ccccc1)C1CCCCN1 (stereo not given in full)	-1%	20%	i	2%	18	0%
CC(=O)Nc1ccccc1C(=O)OCc1ccc(C(=O)c2ccccc2)cc1	25%	?	i	5%	-55*	-1%[38.3 µM]
CC(C)CCOP(=O)(c1ccc(N(C)C)cc1)C(O)c1ccc(Cl)cc1Cl (stereo not given)	?	?	?	0%	-88*	-4%
Cc1cc(NC(=O)CCl)no1	?	?	?	5%[11.3 µM]	-100*	?
COc1cc([C@@H]2c3cc4c(c(O)c3C[C@H]3COC(=O)[C@@H]32)OCO4)cc(OC)c1OC	.	.	.	.	.	7%
CCCCN1CCC(O)(c2ccccc2)C(C(=O)c2ccccc2)C1 (stereo not given)	?	?	i	-7%	-11	1%
Cn1c(O)c(/C=N/NC(=O)c2ccncc2)c(=O)n(C)c1=S	8.2µM*	9.2µM*	i	.	0	1%
O=C1NC(=O)N(CCc2ccc(F)cc2)C(=O)/C1=C\C=C\c1ccccc1	14%	4.1µM*	i	-35%	-24	9%
COc1ccc2[nH]c(C)c(CCNCc3cn(C)c4ccccc34)c2c1	?	?	.	?	-86*	-2%
CC(CN(C)C1CCN(C)CC1)c1ccccc1 (stereo not given)	?	?	i	-30%	-12	2%
CC1=CC(C)CC(C)OC(=O)CC(c2ccc(O)cc2)NC(=O)C(Cc2c(Br)[nH]c3ccccc23)N(C)C(=O)C(C)NC(=O)C(C)C1 (stereo not given)	0.12µM*	?	0.015µM*	?	-4	0%
SMILES	SW480 rereplic	MCF10A rereplic	S2 tox	ATXN2 expr inh	IL1B secr inh	PINK1 modulator
O=C(Nc1ccc(Cl)c(C(F)(F)F)c1)NC1CC2CCCC(C1)N2Cc1ccccc1 (stereo not given)	?	?	?	?	-106*	-2%
NC1CC1c1ccccc1 (stereo not given)	.	.	.	2%	.	.
Nc1ncnc2c1ncn2[C@@H]1O[C@H](COP(=O)(O)CP(=O)(O)O)[C@@H](O)[C@H]1O	-8%	9%	i	0%	-1	1%
Cc1cc(N2CCNCC2)nc2ccccc12	8%	?	i	?	-63*	1%
CCCCC[C@H]1CCCCC[C@H](O)C[C@H](O)[C@@H](O)/C=C/C(=O)O1	.	.	i	-10%	0	3%
COc1ccc2c(c1)C(NC(C)=O)CCc1cc(OC)c(OC)c(OC)c1-2 (stereo not given)	0.058µM*	?	i	15%	30	5%
Cc1ccccc1[N+](=O)[O-]	-5%	16%	i	-11%	26	0%
COc1cc(C2c3cc4c(c(O)c3CC3COC(=O)C32)OCO4)cc(OC)c1OC (stereo not given)	0.052µM*	?	?	5%	24	8%
CNC(C)C#Cc1ccc2oc3cc(C)c(C)cc3c(=O)c2c1 (stereo not given)	?	?	?	-25%	-64*	-2%
CCOC(=O)[C@]12Cc3cc(OC)ccc3[C@H]1N(C)C(=O)c1cc(OC)ccc12	.	.	14µM*	?	.	-1%
O=[N+]([O-])c1ccc(N(CCO)CCO)c2c1no[n+]2[O-]	.	.	.	.	-103*	-2%
CN(C)C(=O)Oc1ccc(Br)cc1C(=O)Nc1ccc(F)c(Cl)c1	30%	?	?	-1%	-59*	?
COc1cc2nc(N(C)C)c(CNCCc3c[nH]c4ccccc34)cc2c(OC)c1OC	.	.	i	.	.	0%
CC(N)[C@H](O)c1ccccc1 (stereo not given in full)	.	.	.	.	.	1%
CCC(C)(C)n1nnnc1C(c1cccs1)N1CC=C(c2ccc(F)cc2)CC1 (stereo not given)	11%	?	i	4%	-67*	.
COc1ccc(/C=N\NC(=O)c2cccc(F)c2)cc1COc1ccccc1	1.5µM*	?	?	5%	78	0%
CCN(CC)N=O	-16%	31%	i	4%	-97*	1%
